Measurements published in PubChem BioAssay (NCI).
“And” between values parts separate entries of the source, which are not always exact repeats. Identical values can stand only once. About 83,000 compounds went through this panel and 20% of them were active in at least one assay; those are over-represented in the sample as a whole.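 Cells were grown in 96-well plates and exposed to the test compound at a single concentration for 48 hours; results are reported as percent growth, with values below 10 considered active.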 The source made the active and inactive calls.

How the values were obtained:
Test in all cases: NCI-60 one-dose screen, 48 h (100 = growth as untreated, 0 = no growth, -100 = all killed)
SK-MEL-2 melanoma = test system: SK-MEL-2 melanoma
EKVX NSCLC = test system: EKVX NSCLC
SN12C renal = test system: SN12C renal
UO-31 renal = test system: UO-31 renal
TK-10 renal = test system: TK-10 renal
ACHN renal = settings: 10 µM unless noted
A498 renal = test system: A498 renal
CCRF-CEM leukemia = test system: CCRF-CEM leukemia
MOLT-4 leukemia = test system: MOLT-4 leukemia
CAKI-1 renal = settings: 10 µM unless noted

Measured: growth

CC(=O)/C=C/c1ccc(N(CCO)Cc2ccc(C(C)(C)C)cc2)cc1
active: SK-MEL-2 melanoma; 100 µM -75.2% | EKVX NSCLC; 100 µM -86.5% | SN12C renal; 100 µM -86.4% | UO-31 renal; 100 µM -100% | TK-10 renal; 100 µM -96.7% | A498 renal; 100 µM -98.3% | CCRF-CEM leukemia; 10 µM unless noted -47.9% [100 µM] | MOLT-4 leukemia; 100 µM -47.4%
inactive: SK-MEL-2 melanoma; 10 µM 93.3% | EKVX NSCLC; 10 µM 57.4% | SN12C renal; 10 µM 73% | UO-31 renal; 10 µM 47.2% | TK-10 renal; 10 µM 96.7% | ACHN renal 80.5% | A498 renal; 10 µM 78.6% | MOLT-4 leukemia; 10 µM 54%

C[C@@H]1O[C@@H](O[C@H]2[C@@H](OC(=O)[C@]34CCC(C)(C)C[C@H]3C3=CC[C@@H]5[C@@]6(C)C[C@H](O)[C@H](O[C@@H]7O[C@H](CO)[C@@H](O)[C@H](O)[C@H]7O)[C@@](C)(CO)[C@@H]6CC[C@@]5(C)[C@]3(C)C[C@H]4O)OC[C@@H](O)[C@@H]2O)[C@H](O)[C@H](O[C@@H]2OC[C@@H](O)[C@H](O[C@@H]3OC[C@](O)(CO)[C@H]3O[C@@H]3OC[C@@H](O)[C@H](O)[C@H]3O)[C@H]2O)[C@H]1O[C@@H]1OC[C@](O)(CO)[C@H]1O
inactive: SK-MEL-2 melanoma; 10 µM unless noted 17.5% | EKVX NSCLC; 10 µM unless noted 39.7% | SN12C renal; 10 µM unless noted 25.5% | UO-31 renal; 10 µM unless noted 28.6% | TK-10 renal; 10 µM unless noted 74.2% | ACHN renal 78% | CAKI-1 renal 71.8% | CCRF-CEM leukemia; 10 µM unless noted 86% | MOLT-4 leukemia; 10 µM unless noted 86.6%
active: A498 renal; 10 µM unless noted 5.96%

C=C1C(=O)O[C@H]2[C@H]1CC/C(COC(=O)NCCCCNC(=O)OC/C1=C/CC[C@@]3(C)O[C@H]3[C@H]3OC(=O)C(=C)[C@@H]3CC1)=C\CC[C@@]1(C)O[C@@H]21
inactive: SK-MEL-2 melanoma; 10 µM unless noted 36.4% | EKVX NSCLC; 10 µM unless noted 89% | SN12C renal; 10 µM unless noted 19.6% | UO-31 renal; 10 µM unless noted 79.8% | TK-10 renal; 10 µM unless noted 20.1% | ACHN renal 57.5% | CAKI-1 renal 76.8% | A498 renal; 10 µM unless noted 95.1%
active: CCRF-CEM leukemia; 10 µM unless noted -33.6% | MOLT-4 leukemia; 10 µM unless noted -14.8%

CCOC(=O)c1nc2c3ccccc3cnn2c1C(=O)c1ccc(OC)cc1
inactive: SK-MEL-2 melanoma; 10 µM unless noted 107% | EKVX NSCLC; 10 µM unless noted 89.7% | SN12C renal; 10 µM unless noted 98.5% | UO-31 renal; 10 µM unless noted 79.4% | TK-10 renal; 10 µM unless noted 140% | ACHN renal 100% | CAKI-1 renal 86.9% | A498 renal; 10 µM unless noted 79.9% | CCRF-CEM leukemia; 10 µM unless noted 91.2% | MOLT-4 leukemia; 10 µM unless noted 88.7%

CC(=O)/C=C/c1ccc(N(C)Cc2ccc(C(C)(C)C)cc2)cc1
active: SK-MEL-2 melanoma; 100 µM -69.2% | EKVX NSCLC; 100 µM -39.2% | SN12C renal; 100 µM -81.1% | UO-31 renal; 100 µM -100% | TK-10 renal; 100 µM -13.7% | A498 renal; 100 µM -95.6% | CCRF-CEM leukemia; 10 µM unless noted -12.1% [100 µM] | MOLT-4 leukemia; 100 µM -38.9%
inactive: SK-MEL-2 melanoma; 10 µM 99.7% | EKVX NSCLC; 10 µM 106% | SN12C renal; 10 µM 90.6% | UO-31 renal; 10 µM 78.5% | TK-10 renal; 10 µM 115% | ACHN renal 98.4% | A498 renal; 10 µM 87.9% | MOLT-4 leukemia; 10 µM 62.2%

CC(=O)/C=C/c1ccc(OCc2ccc(Cl)cc2)cc1
active: SK-MEL-2 melanoma; 100 µM 4.19%
inactive: SK-MEL-2 melanoma; 10 µM 101% | EKVX NSCLC; 10 µM 116% | EKVX NSCLC; 100 µM 28.8% | SN12C renal; 10 µM 102% | SN12C renal; 100 µM 48.6% | UO-31 renal; 10 µM 91.4% | UO-31 renal; 100 µM 21% | TK-10 renal; 10 µM 77.6% | TK-10 renal; 100 µM 27.9% | ACHN renal 109% | A498 renal; 10 µM 82.6% | A498 renal; 100 µM 12.1% | CCRF-CEM leukemia; 10 µM 86.8% | CCRF-CEM leukemia; 100 µM 41.2% | MOLT-4 leukemia; 10 µM 92.8% | MOLT-4 leukemia; 100 µM 16.7%

O=Nc1c(O)ccc2ccccc12
inactive: SK-MEL-2 melanoma; 10 µM unless noted 36.5% and 107% | EKVX NSCLC; 10 µM unless noted 91.4% | UO-31 renal; 10 µM unless noted 55.3% and 52.1% | TK-10 renal; 10 µM unless noted 115% | ACHN renal 57.7% and 83.3% | CAKI-1 renal 71.2% and 96.3% | A498 renal; 10 µM unless noted 84.6% and 99.1% | CCRF-CEM leukemia; 10 µM unless noted 20.6% and 58.4% | MOLT-4 leukemia; 10 µM unless noted 71.3% and 72.6%
4.86% (active) and 93.6% (inactive): SN12C renal; 10 µM unless noted

O=C(/C=C/c1cccc(Oc2ccc(Cl)cc2)c1)c1ccccc1
inactive: SK-MEL-2 melanoma; 10 µM 109% | EKVX NSCLC; 10 µM 110% | SN12C renal; 10 µM 111% | UO-31 renal; 10 µM 86.2% | TK-10 renal; 10 µM 105% | ACHN renal 99.3% | A498 renal; 10 µM 99.2% | MOLT-4 leukemia; 10 µM 62.6%
active: SK-MEL-2 melanoma; 100 µM -59.8% | EKVX NSCLC; 100 µM -79.6% | SN12C renal; 100 µM -63.7% | UO-31 renal; 100 µM -99.8% | TK-10 renal; 100 µM -99.2% | A498 renal; 100 µM -95.3% | CCRF-CEM leukemia; 10 µM unless noted -10.5% [100 µM] | MOLT-4 leukemia; 100 µM -2.97%

COc1ccc(C(c2cc(OC)c(OC)c(OC)c2)n2ccnc2)cc1O (stereo not given)
inactive: SK-MEL-2 melanoma; 10 µM unless noted 43.5% | EKVX NSCLC; 10 µM unless noted 30.2% | SN12C renal; 10 µM unless noted 37.6% | UO-31 renal; 10 µM unless noted 62% | TK-10 renal; 10 µM unless noted 52.9% | ACHN renal 42.4% | CAKI-1 renal 41.3% | MOLT-4 leukemia; 10 µM unless noted 14%
active: A498 renal; 10 µM unless noted 8.04% | CCRF-CEM leukemia; 10 µM unless noted 6.97%
